Assay outcomes: PubChem BioAssay, Center for Chemical Genomics, University of Michigan
This excerpt belongs to a sample that is enriched for hits.
Dicer inh: human Dicer pre-microRNA cleavage inhibition; cat-ELCCA pre-miR-21 Dicer processing, chemiluminescence; active compounds read high; 6% of 47,000 active; z-score at 25 µM; in the data active = z-score above about 3, passing the limit was not always enough;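 also: plate controls were vehicle for no effect and no enzyme for full effect; higher signal means more uncleaved substrate so more Dicer inhibition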
Target sequence (Q9UPY3 whole entry, looked up): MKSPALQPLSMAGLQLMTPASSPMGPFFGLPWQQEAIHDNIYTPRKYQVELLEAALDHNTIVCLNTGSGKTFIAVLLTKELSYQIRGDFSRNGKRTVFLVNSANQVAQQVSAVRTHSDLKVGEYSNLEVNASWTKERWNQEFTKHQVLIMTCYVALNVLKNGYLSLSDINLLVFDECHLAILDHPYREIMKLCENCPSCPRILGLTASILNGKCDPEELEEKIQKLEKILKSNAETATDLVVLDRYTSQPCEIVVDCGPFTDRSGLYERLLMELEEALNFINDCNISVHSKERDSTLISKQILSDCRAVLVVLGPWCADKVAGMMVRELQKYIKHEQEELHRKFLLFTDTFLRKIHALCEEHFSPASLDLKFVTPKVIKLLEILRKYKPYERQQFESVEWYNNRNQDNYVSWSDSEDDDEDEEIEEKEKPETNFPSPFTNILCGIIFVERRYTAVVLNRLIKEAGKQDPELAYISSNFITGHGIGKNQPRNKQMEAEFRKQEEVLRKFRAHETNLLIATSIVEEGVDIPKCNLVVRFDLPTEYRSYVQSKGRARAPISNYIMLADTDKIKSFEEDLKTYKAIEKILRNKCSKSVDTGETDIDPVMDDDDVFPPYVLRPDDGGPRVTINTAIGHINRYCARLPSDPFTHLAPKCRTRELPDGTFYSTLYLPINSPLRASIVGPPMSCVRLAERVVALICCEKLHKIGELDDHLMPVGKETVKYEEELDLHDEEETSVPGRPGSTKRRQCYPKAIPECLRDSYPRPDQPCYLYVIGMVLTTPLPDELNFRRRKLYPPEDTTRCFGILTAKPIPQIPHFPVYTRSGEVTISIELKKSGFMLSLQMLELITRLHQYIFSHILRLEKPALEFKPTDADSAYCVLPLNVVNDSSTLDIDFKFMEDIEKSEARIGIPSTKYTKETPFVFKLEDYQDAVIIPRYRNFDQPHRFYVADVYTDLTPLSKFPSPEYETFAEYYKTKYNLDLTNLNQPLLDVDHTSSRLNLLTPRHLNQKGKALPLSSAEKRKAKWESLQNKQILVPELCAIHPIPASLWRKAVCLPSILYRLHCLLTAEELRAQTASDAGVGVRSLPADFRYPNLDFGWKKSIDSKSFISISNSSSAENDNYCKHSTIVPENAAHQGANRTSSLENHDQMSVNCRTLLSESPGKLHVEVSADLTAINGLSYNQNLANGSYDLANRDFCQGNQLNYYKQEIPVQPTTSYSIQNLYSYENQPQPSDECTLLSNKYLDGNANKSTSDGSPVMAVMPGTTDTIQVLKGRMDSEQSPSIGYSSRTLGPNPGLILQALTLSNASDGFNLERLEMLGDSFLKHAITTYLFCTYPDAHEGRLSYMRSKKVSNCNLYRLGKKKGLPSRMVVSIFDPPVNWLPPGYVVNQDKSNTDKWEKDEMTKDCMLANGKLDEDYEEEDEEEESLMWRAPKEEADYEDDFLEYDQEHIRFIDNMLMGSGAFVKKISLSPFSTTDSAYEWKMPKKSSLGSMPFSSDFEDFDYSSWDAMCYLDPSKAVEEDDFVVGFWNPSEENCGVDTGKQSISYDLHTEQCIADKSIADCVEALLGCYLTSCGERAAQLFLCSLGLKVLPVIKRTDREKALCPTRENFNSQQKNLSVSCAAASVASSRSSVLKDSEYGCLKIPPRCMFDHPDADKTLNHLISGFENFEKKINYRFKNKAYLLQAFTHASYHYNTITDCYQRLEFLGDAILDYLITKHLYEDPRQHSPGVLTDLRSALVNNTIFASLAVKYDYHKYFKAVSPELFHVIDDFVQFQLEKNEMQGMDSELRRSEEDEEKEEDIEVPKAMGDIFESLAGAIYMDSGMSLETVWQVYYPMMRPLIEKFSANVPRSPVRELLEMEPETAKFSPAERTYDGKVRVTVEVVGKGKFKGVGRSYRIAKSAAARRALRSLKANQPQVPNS
Numbers without * were called inactive.

SMILES | Dicer inh
CCN1C(=O)C2(/C(=C(/O)c3ccc(OC)cc3)C(=O)C(=O)N2CCN(C)C)c2ccccc21 (stereo not given) | 4.29*
CC(C)N(CCC#N)C(=O)Nc1ccc(C(C)(C)C)cc1 | 0.76
O=C(O)CCN1CCC(C(=O)O)CC1 | 0
CCCCNC(=O)Oc1ccc(-c2csnn2)cc1 | -1.33
COc1ccc(C2C(C#N)=C(N)Oc3cc(O)ccc32)cc1C (stereo not given) | -0.6
CC1=Nn2c(nc3sc(-c4ccccc4)cc3c2=O)SC1 | -1.28
Nc1cccc(C2=Nc3cccc4cccc(c34)N2)c1 | 3.18*
O=C1CC(c2ccc3c(c2)OCO3)c2c(n[nH]c2-c2ccc(Cl)cc2)N1 (stereo not given) | 0.01
CCS(=O)(=O)c1c(S(=O)(=O)CC)c2cc(C(C)(C)C)ccn2c1C(=O)c1ccc(OC)cc1 | 5.03*
COc1ccc(OC(=O)c2ccncc2)cc1 | 1.9
Cc1cc(O)ccc1Nc1nc(-c2ccccn2)cs1 | 5.38*
CC(C)(C)c1nc(Sc2ncc([N+](=O)[O-])s2)n[nH]1 | -0.31
COc1ccc(C2CC(=O)C3=C(C2)Nc2ccccc2NC3c2cccc(O)c2)cc1OC (stereo not given) | 3.52*
COc1ccc(C(O)(c2ccccc2)c2ccccc2)cc1 | 1.88
COc1ccc(C2C=C(c3ccc(F)cc3)Nc3nc(CCCO)nn32)cc1 (stereo not given) | 2.44
CSCC(CSC)OC(=O)Nc1ccc(Cl)cc1 | 1.3
O=C(CCc1ccccc1)N1CCC(c2ccccc2)C1 (stereo not given) | -1.42
COc1cccc(C(Nc2ccccn2)c2ccc3ccc(C)nc3c2O)c1OC (stereo not given) | 0.22
CNc1nc2c(N)ncnc2n1[C@H]1O[C@@H](CO)[C@H](O)[C@@H]1O | -0.07
COc1ccccc1-c1nnc(SCC#CCOC(=O)c2ccc(Cl)cc2)o1 | -1.23
COc1ccc(Oc2coc3cc(OC(=O)c4ccco4)ccc3c2=O)cc1 | 0.95
Cc1c(NC(=O)c2cc3ccccc3c(=O)s2)c(=O)n(-c2ccccc2)n1C | 0.44
COc1ccc(S(=O)(=O)N(C)C2CCCCC2)cc1-c1nnc2c3ccccc3c(C)nn12 | 0.69
CCOC(=O)c1cnc2c(-c3ccccc3)c(C(F)(F)F)sc2c1OCC | -0.56
CCOC(=O)C1=C(C)Nc2nc3ccccc3n2C1c1ccc(O)c(OCC)c1 (stereo not given) | 0.82
SMILES | Dicer inh
Cc1ccc(O)c(C(=O)NNC(=S)Nc2ccccc2C(F)(F)F)c1 | 5.37
CCOC(=O)c1cc(-c2ccccc2)sc1NC(=O)c1ccccc1 | -1.23
Oc1ccccc1C1=NN2C(C1)c1ccccc1OC2c1ccsc1 (stereo not given) | 4.55
CC(=O)c1cc([N+](=O)[O-])c(Nc2ccccc2)s1 | 0.9
COc1ccc(C(O)(c2ccccc2OC)c2ccc(OC)cc2OC)c(OC)c1 | 1.65
Fc1ccc(Nc2nc(-c3ccncc3)cs2)cc1 | 2.19
Clc1cccc(N=CNc2cccc(Cl)c2Cl)c1Cl | 0.58
COc1ccc(NC(=O)c2ccc3ncccc3c2)cc1 | -2.54
c1cc(-c2nc3cc4sc(-c5ccn[nH]5)nc4cc3s2)[nH]n1 | 3.18*
Cc1onc(-c2ccccc2)c1C(=O)Nc1sc2c(c1C#N)CCC(C)C2 (stereo not given) | 4.72*
CCCCCCNc1c2c3c(cccc3n(C)c1=O)C(=O)c1ccccc1-2 | -1.51
COc1ccc(O)c(C2=NN3C(C2)c2ccccc2OC3c2ccsc2)c1 (stereo not given) | 5.45*
CCC(=O)N1N=C(c2ccco2)CC1c1cn(-c2ccccc2)nc1-c1cccs1 (stereo not given) | -0.68
Cc1nn(-c2ccccc2)c(C)c1C(=O)O | 8.41*
CCCN(CCC)S(=O)(=O)c1ccc2c(c1)Cc1cc(S(=O)(=O)N(CCC)CCC)ccc1-2 | 0.7
COc1ccc(C2C3=C(Nc4ncnn42)c2ccccc2OC3c2ccccc2)cc1 (stereo not given) | 1.06
c1ccc(-c2ccc(-c3nc(-c4ccccn4)no3)cc2)cc1 | 5.23*
Cc1ccc(S(=O)(=O)N(C(=O)c2cccnc2)c2ccc3oc(=O)sc3c2)cc1 | 4.97*
CCOC(=O)C1C2C=CC3(CN(c4ccccc4Cl)C(=O)C13)O2 (stereo not given) | 0.16
CCCCSCc1nc2c(c(=O)[nH]1)C1(CCCC1)Cc1ccccc1-2 | 0.7
O=c1c2ccccc2n2c(=O)[nH]nc2n1-c1ccccc1 | 1.23
Fc1ccccc1CSc1nc2ccccc2o1 | 1.24
CCN(CC)c1cnn(-c2c(Cl)cc(C(F)(F)F)cc2Cl)c(=O)c1Cl | -1.2
COc1c(C(=O)O)sc(C(=O)O)c1OC | -0.56
COc1ccc(S(=O)(=O)Nc2c(C)cc(O)cc2C)cc1 | 5.2*
SMILES | Dicer inh
Cc1ccc(-n2cccc2)c(NC(=O)C(c2ccccc2)C2CCCC2)c1 (stereo not given) | -1.55
CC(=O)c1c(C)cc(NC(C)(C)C)nc1NC(C)(C)C | 0.45
Cc1cccc(Cl)c1NC(=O)Nc1ccc(NC(=O)c2ccccc2O)cc1 | 1.28
CN(C)c1nc(Oc2ccc(=O)n(C)n2)nc(N(C)C)n1 | 0.26
c1ccc(C2Oc3ccccc3C3CC(c4cccs4)=NN32)nc1 (stereo not given) | 1.46
O=S(=O)(c1ccccc1)n1nc(-c2ccccc2)nc1NCc1ccccc1 | 1.48
CCOc1ccc(OCc2ccc(C(=O)NC(C)(C)C)o2)cc1 | 3.39*
Cc1noc(-c2ccccc2)c1NC(=O)N1CCN(C(c2ccccc2)c2ccccc2)CC1 | 1.39
O=C(O)CCC(Nc1ncnc2ccccc12)C(=O)O (stereo not given) | 1.33
COc1ccc(S(=O)(=O)N2CCN(S(=O)(=O)c3ccc4ccccc4c3)CC2)cc1 | 1.15
N#Cc1cn(CCSc2cc(C(F)(F)F)nc3ccccc23)c(=O)[nH]c1=O | 0.24
CCOC(=O)c1c(NC(=O)C2(S(=O)(=O)c3ccccc3)CC2)sc(C)c1C | 1.55
CCOC(=O)N1CCCN=C1NNc1cc(F)ccc1C | -0.47
CCOc1ccc(C(Nc2ccccn2)c2ccc3ccc(C)nc3c2O)cc1C (stereo not given) | 3.48*
CSc1ccccc1NC(=O)c1cnn2c1NC(c1cccs1)CC2C(F)(F)F (stereo not given) | 2.11
COc1ccc(-c2coc3cc4oc(=O)c5cc(OC)ccc5c4cc23)cc1 | 3.79*
Cc1ncc(S(=O)(=O)Cc2cccs2)c(N)n1 | 5.24*
COCCOC(=O)C1=C(C)Nc2nc3ccccc3n2C1c1cccc(O)c1 (stereo not given) | 2.34
CCOc1ccc(S(=O)(=O)n2cnc3cc(C)c(C)cc32)cc1C | -1.36
Cc1cccc(C)c1NS(=O)(=O)c1ccc(NS(=O)(=O)c2ccccc2)cc1 | 0.87
CC(=O)Nc1ccc(OC(=O)c2cccc(C(F)(F)F)n2)cc1 | -0.93
Nc1nc(-c2ccc3c(c2)CCCC3)cc(C(F)(F)F)n1 | -1.31
CC(C)(C)SCCN=C(Nc1cccc(F)c1)c1cccc(Cl)c1 | -2.85
Cc1onc(-c2ccccc2)c1C(=O)NC1CCCCC1NC(=O)c1c(-c2ccccc2)noc1C (stereo not given) | -0.3
Cc1ccc2nc3sc(C(=O)O)cc3cc2c1 | 0.3
C=CCN1C(=O)C2(/C(=C(/O)c3ccc(Cl)cc3)C(=O)C(=O)N2CC2CCCO2)c2ccccc21 (stereo not given) | 0.42
